About 83,000 compounds went through this panel and 20% of them were active in at least one assay; those are over-represented in the sample as a whole.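 Cell lines were cultured in 96-well plates, exposed to a single compound concentration, and assessed for percent growth 48 hours later.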 The source made the active and inactive calls. The calls were made as follows: active = growth percent below 10; inactive = the rest.
What follows are compounds tested on MDA-MB-468 breast (assay: NCI-60 one-dose screen, 48 h (100 = growth as untreated, 0 = no growth, -100 = all killed)). Conditions: 10 µM unless noted.
O=C1Nc2ccc(C(=O)O)c(O)c2C1=O was tested, and the growth was 108% (inactive). In the case of C[C@H]1[C@H](C)CC[C@]2(COC(=O)CCC(=O)O)CC[C@]3(C)C(=CC[C@@H]4[C@@]5(C)CCCNC(C)(C)[C@@H]5CC[C@]43C)[C@H]12, the growth is reported as 69% [100 µM] (inactive). O=C(c1cccs1)c1ccccc1Cc1ccccc1 was tested, and the growth was 100% (inactive). For NC(=O)c1cc(I)ccc1NC(=O)COc1ccc(Cl)cc1Cl, the growth was 71.7% (inactive). With COc1ccc(/C=N/NC(=O)c2cnn3c2NC(c2ccccc2)C3)cc1OC (stereo not given) the growth was 34.8% (inactive). For CN1CCN(c2nc(NCCCNc3ccnc4cc(Cl)ccc34)c3ccccc3n2)CC1, the growth was 54.6% (inactive). CC(=O)[C@@]12O[C@](C)(c3ccccc3)O[C@@H]1CC1C3CCC4=CC(=O)CC[C@]4(C)C3CC[C@@]12C (stereo not given in full) was tested, and the growth was 32.8% (inactive). With CCCCCCCCCCCCCCCCCCNC(=O)[C@H]1CSC(c2ccc(F)c(OC)c2)N1 (stereo not given in full) the growth was 44.1% (inactive). With CCOC(=O)NC(=S)n1oc(=O)c2ccccc21 the growth was 106% (inactive). With CCCn1cc2c(=O)nc3sc(Cc4ccccc4)c(C)n3c2n1 the growth was 111% (inactive). In the case of Nc1nc2ccccc2c2c(=O)c3cc(F)ccc3sc12, the growth is reported as -27.2% (active). O=C1c2cccc3cccc(c23)C(=O)N1Nc1nc(NC2CCCCC2)nc(N2CCOCC2)n1 was tested, and the growth was 114% (inactive). With O=C(Oc1cccnc1)c1ccsc1Nc1ccnc(C(F)(F)F)c1 the growth was 17% (inactive). COC(=O)c1c[n+]([O-])ccc1OC was tested, and the growth was 106% (inactive). OC(CNc1ccnc2cc(Cl)ccc12)CNc1ccnc2cc(Cl)ccc12 was tested, and the growth was -67.9% (active).

Source: PubChem BioAssay (NCI)
